Source: the supplement of paper PMC6555819

system: VDR:RXRa (NR concentration 270 nM, RXRa partner concentration 90 nM); experiment: PBM binding z-score (relative to random genomic background probes); higher = stronger binding; sequences stand for … in GC…GCGATTGACAGCGTAGAATGAAGG
Method: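 Protein-binding microarray (Agilent 4x180K custom design, double-stranded 60-nt probes: 5' GC cap, 34-nt variable region, 24-nt constant primer region; full probe sequence given). Purified or IVT nuclear receptor:RXRα heterodimers (3:1 NR:RXRα, mostly 270:90 nM) or homodimers were incubated for 1 h in PBS with 2% milk and no ligand, then detected with Alexa488 antibodies. Fluorescence from o1-orientation probes (~5 replicates averaged) was converted to z-scores against 500 random hg19 background probes. Variable regions are seed direct-repeat (DR0–DR5) sites, all their single-nucleotide variants and half-site ablations.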

Row | Sequence | PBM binding z-score
1 | GATACAGGGTCAGCTAGAGGACAGAGTATGGAAA | 3.75
2 | CGAACTGGGTCAGAACAGGACAGTGAAGGATGAT | 0.685
3 | GGAACGAGGGCAAGTCGATAGCAGAGTTTGATGG | 0.364
4 | TAGCCTAGGTCATGCGGGCCTGTATAGTGTCGGC | 1.75
5 | GCGACTGGGGCATCAGCAGGTTACCATTACTTAA | -0.244
6 | TCTATTAGATGAAGGGCAACCGACGAGTCCGTTT | 1.02
7 | GCTTGTAGCTCAAGGTTAAGAAAGACTAAGCTAA | -0.0239
8 | GATACAGGGTCAAGGCCACAGTACGCGTATTGAT | 4.2
9 | GCTGCTAGGTTAGGTTGGTCAGCTAACGGGTACG | -0.323
10 | GATACAGGGTCAGCTAGAGGCCAGAGTGTGGAAA | 3.39
11 | ATATGTAGGTTACATCCGGGTCATTCGGGCTATG | 3.9
12 | TCATATAGGTAAATGCTAGGTGAAACTCCGATCT | 0.855
13 | CCGACTGGGGCAAGGTTACCCTAACGCACAGCCA | 0.016
14 | CAAACTTGGTCACCGGAAGGTCAAAGTCCGCATG | 3.88
15 | ATCGACAGGTCGAGGTGAGTATAGAGAAAGGGAA | 0.389
16 | ATTTACGGGTCAACGAGGTTATAGCACGCGTATA | 8.05
17 | CGTCCAAGGTCCTAGGAGGTCAGTGAAGACAGAT | 2.88
18 | ATATGTAGGTTAAGGGTCACTCAGGTTGGTTCGC | 5.43
19 | ATCTCTAGGTACAGTTCAGTGAAAGATCGATAGA | 1.12
20 | CAAACTAGGTCACCGGAAGGTCAATGTCCGCATG | 5.36

Row | Sequence | PBM binding z-score
21 | TAGCCTAGGTCATTCAGGGGCCTGTATAGAAAGC | 2.69
22 | CCGCCTGGGGCAAGGTTACCATAACGCACAGCCA | 0.149
23 | ATATGTAGGTTATGGGTCATTCAGGTTGGTTCGC | 4.33
24 | TCTTGTAGATCAAGCAGGTTAAGATAGCCTGAGT | 0.573
25 | TAGCCTAGGTCATTGGGCAAGTATAGTACGCATC | 2.09
26 | CGAACTAGGTCATCCAGGACAGTAAATACATTGA | 4.71
27 | AGTACAGGGTCACTAGGCCAGAGTAGGTACGAAT | 3.83
28 | TCTGCTAGGTCAACGAGGGTCAGCTAATCTGCTA | 5.1
29 | AATACAGGGTCATCGTAGGCCAGAGGACGCACAG | 5.19
30 | ATCTCTAGGTAAAAGTTCAGTGAGTCCCGAGGAT | 2.09
31 | GCATATAGGTAATACAAGGTGAGAGTCCGATTGT | 0.351
32 | CGAACGAGGGCATTAGTTGATAGCAAATGCCGAT | 0.658
33 | CCTTACCGGTCACTCCAGGTTATAGCATCGGAGT | 1.46
34 | ATCTCTAGGTGAAGATAGTTCAGTGAATGCAAAT | 0.849
35 | TCATATAGGTAATAGAGGTGAAAGTCGGCATCTA | 2.08
36 | CTACCAAGGTGAACAAGGTCTTTGATTACTATTC | 3.6
37 | ATATGTAGGTTACATCCCGGTCATTCAGGCTATG | 1.79
38 | TTACCAAGGTGAAGGTCGTTGATCCCTCTGTAGA | 1.24
39 | TCTTGTAGATCAATAGAGCTTAAGAAAGTGCGCT | -0.108
40 | TCATATAGGTGAATGCTAGGTGAAAGTCCGATCT | 0.699
